Data as given in PubChem BioAssay (NCATS).
Records with an inconclusive call do not appear. Entries that show only a call come without a potency. A number with no mark means an inactive call. The source made the active and inactive calls. The call rests on the fitted dose curve; in most records, active means well fitted inhibition curve with a large enough effect; inconclusive means small, poorly fitted or top-dose-only effect; inactive means flat fitted curve, though single readings scatter.

Tests used:
HaCat [1] = test: Cytotoxic Profiling of Annotated Libraries Using Quantitative High-Throughput Screening (AID 1296008); settings: Five cell lines viability, CellTiter-Glo ATP luminescence, 48-72 h; max response: active compounds read low
Method in brief: (§1)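 Cells exposed to compounds for 48 or 72 hr at 37 degrees Celsius. Viability read as ATP-coupled luminescence with CellTiter-Glo after 10 min at room temperature.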

KB-3-1 = test: as above; settings: Five cell lines viability, CellTiter-Glo ATP luminescence, 48-72 h; max response: active compounds read low
Method in brief: as §1

NIH3T3 = test: as above; settings: Five cell lines viability, CellTiter-Glo ATP luminescence, 48-72 h; max response: active compounds read low
Method in brief: as §1

MCC-13 = test: qHTS assay to identify novel small-molecules to repurpose for Merkel cell carcinoma treatment (AID 1296009); settings: MCC and control cell lines, CellTiter-Glo viability, 72 h; series mostly up to 46 µM
Method in brief: (§2)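 Cells were incubated with compound for 72 hr at 37 degree celsius before CellTiter-Glo addition. Luminescence was normalized with no-cell wells as full cytotoxicity and DMSO as baseline.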

MKL-1 = test: as above; settings: MCC and control cell lines, CellTiter-Glo viability, 72 h; series mostly up to 46 µM
Method in brief: as §2

MKL-2 = test: as above; settings: MCC and control cell lines, CellTiter-Glo viability, 72 h; series mostly up to 46 µM
Method in brief: as §2

MCC-26 = test: as above; settings: MCC and control cell lines, CellTiter-Glo viability, 72 h; series mostly up to 46 µM
Method in brief: as §2

HACAT [2] = test: as above; settings: MCC and control cell lines, CellTiter-Glo viability, 72 h; at 44.8 µM (top of the series) unless noted
Method in brief: as §2
Further: nearly all actives have a fitted effect of over 60% in size.
Potency means the concentration at half of the fitted maximal effect.

For `CCCCCCCCCCCCCCCC[n+]1ccccc1`, which Potency (HaCat [1]) is on record?
Its Potency is 5.96 µM (active).

And the Potency (KB-3-1)?
The Potency was 14.6 µM (active).

What about the Potency (NIH3T3) of the same compound?
The Potency was 16.8 µM (active).

And the Potency (MCC-13)?
The Potency was 11.9 µM (active).

And the Potency (MKL-1)?
Its Potency is 0.841 µM (active).

What about the Potency (MKL-2) of the same compound?
The Potency was 0.422 µM (active).

With `C[C@H]1C[C@H]2[C@@H]3CCC4=CC(=O)C=C[C@]4(C)[C@H]3C(=O)C[C@]2(C)[C@@]1(O)C(=O)CO` as the compound, how does the max response (HaCat [1]) read?
The max response was -5.83%.

What about the outcome (NIH3T3) of the same compound?
Its outcome is “inactive”.

And the Potency (MCC-13)?
Its Potency is “inactive”.

What about the Potency (MCC-26) of the same compound?
The Potency was “inactive”.

What about the Potency (MKL-1) of the same compound?
The Potency was “inactive”.

And the Potency (MKL-2)?
Its Potency is “inactive”.

How did the max response (HaCat [1]) turn out when `CC[N+](CC)(CC)CCOC(=O)C(C1CCCC1)C1CCCC1` was run?
Its max response is -3.44%.

What about the max response (KB-3-1) of the same compound?
The max response was 9.62%.

And the max response (NIH3T3)?
Its max response is -5.66%.

What about the Potency (MCC-13) of the same compound?
The Potency was “inactive”.

What about the Potency (MCC-26) of the same compound?
The Potency was “inactive”.

And the Potency (MKL-1)?
Its Potency is 11.9 µM (active).

What about the Potency (MKL-2) of the same compound?
The Potency was 5.96 µM (active).

What does the source list for `c1ccc(C(O[C@H]2CCCN(CCc3ccc4c(c3)OCO4)C2)c2ccccc2)cc1`?
max response (HaCat [1]): 0.583%; max response (KB-3-1): -8.06%; max response (NIH3T3): -0.771%; Potency (MCC-13): inactive; Potency (MCC-26): inactive; Potency (MKL-1): inactive; Potency (MKL-2): inactive

`COc1ccc(OC(=O)N(CC(=O)O)Cc2ccc(OCCc3nc(-c4ccccc4)oc3C)cc2)cc1` was tested. Which max response (HaCat [1]) did it give?
Its max response is -6.17%.

And the max response (NIH3T3)?
Its max response is 0.554%.

What about the Potency (MCC-13) of the same compound?
Its Potency is “inactive”.

What about the Potency (MCC-26) of the same compound?
Its Potency is “inactive”.

What about the Potency (MKL-1) of the same compound?
Its Potency is “inactive”.

What about the Potency (MKL-2) of the same compound?
Its Potency is “inactive”.

How did the outcome (HaCat [1]) turn out when `Nc1nc2ccccc2n1Cc1ccc(F)cc1` was run?
Its outcome is “inactive”.

What about the outcome (NIH3T3) of the same compound?
The outcome was “inactive”.

What about the outcome (HACAT [2]) of the same compound?
Its outcome is “inactive”.

What about the Potency (MCC-13) of the same compound?
The Potency was “inactive”.

What about the Potency (MCC-26) of the same compound?
The Potency was “inactive”.

What about the Potency (MKL-1) of the same compound?
Its Potency is “inactive”.

For `CCc1cc2cc(OC)c(OC)cc2c(Cc2ccccc2)n1`, which outcome (HaCat [1]) is on record?
Its outcome is “inactive”.

And the max response (NIH3T3)?
Its max response is -13.3%.

What about the outcome (HACAT [2]) of the same compound?
Its outcome is “inactive”.

What about the Potency (MCC-13) of the same compound?
Its Potency is “inactive”.

And the Potency (MKL-1)?
The Potency was “inactive”.

What does the source list for `CC(C)OC(=O)c1cc2c(OCC(O)CNC(C)(C)C)cccc2[nH]1` (stereo not given)?
max response (HaCat [1]): -9.3%; max response (KB-3-1): -5.12%; Potency (MCC-13): inactive; Potency (MCC-26): inactive; Potency (MKL-1): inactive; Potency (MKL-2): inactive

What does the source list for `CCC[C@H](N[C@@H](C)C(=O)N1[C@H](C(=O)O)C[C@@H]2CCCC[C@@H]21)C(=O)OCC`?
max response (HaCat [1]): 1.07%; max response (NIH3T3): -9.35%; Potency (MCC-13): inactive; Potency (MCC-26): inactive; Potency (MKL-1): inactive; Potency (MKL-2): inactive

With `CCOC(=O)N1CCC(n2c(=O)[nH]c3cc(Cl)ccc32)CC1` as the compound, how does the max response (HaCat [1]) read?
Its max response is -12.1%.

What about the max response (NIH3T3) of the same compound?
Its max response is 3.06%.

And the Potency (MCC-13)?
The Potency was “inactive”.

What about the Potency (MCC-26) of the same compound?
The Potency was “inactive”.

And the Potency (MKL-1)?
The Potency was “inactive”.

For `CCC(C(=O)OCCN1CCOC(c2ccccc2)C1C)c1ccccc1` (stereo not given), which outcome (HaCat [1]) is on record?
Its outcome is “inactive”.

What about the max response (NIH3T3) of the same compound?
The max response was -22.2%.

And the outcome (HACAT [2])?
The outcome was “inactive”.

And the Potency (MCC-13)?
Its Potency is “inactive”.

What about the Potency (MCC-26) of the same compound?
Its Potency is “inactive”.

What about the Potency (MKL-1) of the same compound?
Its Potency is “inactive”.

And the Potency (MKL-2)?
Its Potency is “inactive”.

For `CCOC(=O)c1ccc(NC(=O)CN2CCCCC2)cc1`, which max response (HaCat [1]) is on record?
The max response was 4.59%.

What about the outcome (NIH3T3) of the same compound?
The outcome was “inactive”.

What about the Potency (MCC-13) of the same compound?
The Potency was “inactive”.

And the Potency (MCC-26)?
Its Potency is “inactive”.

And the Potency (MKL-1)?
Its Potency is “inactive”.

What about the Potency (MKL-2) of the same compound?
The Potency was “inactive”.

For `O=S(=O)(O)c1ccc2nc(-c3ccccc3)[nH]c2c1`, which max response (HaCat [1]) is on record?
The max response was -12.3%.

And the Potency (MCC-13)?
The Potency was “inactive”.

What about the Potency (MCC-26) of the same compound?
The Potency was “inactive”.

And the Potency (MKL-1)?
The Potency was “inactive”.

What about the Potency (MKL-2) of the same compound?
Its Potency is “inactive”.

Which max response (KB-3-1) does the source give for `CCOC(=O)[C@H](CCc1ccccc1)N[C@@H](C)C(=O)N(CC(=O)O)C1Cc2ccccc2C1` here?
The max response was -12.3%.

And the Potency (MCC-13)?
The Potency was “inactive”.

And the Potency (MCC-26)?
Its Potency is “inactive”.

What about the Potency (MKL-1) of the same compound?
Its Potency is “inactive”.

And the Potency (MKL-2)?
Its Potency is “inactive”.

`CN1CCCN(C(c2ccccc2)c2ccc(Cl)cc2)CC1` (stereo not given) was tested. Which Potency (MCC-26) did it give?
Its Potency is “inactive”.

`CCCC(=O)c1cc(O)c(O)cc1O` was tested. Which max response (HaCat [1]) did it give?
The max response was -3.56%.

What about the Potency (MCC-13) of the same compound?
Its Potency is “inactive”.

And the Potency (MCC-26)?
The Potency was “inactive”.

What about the Potency (MKL-2) of the same compound?
The Potency was 27.3 µM (active).

What does the source list for `CCCC(=O)O[C@]1(C(=O)CC)CC[C@H]2[C@@H]3CCC4=CC(=O)CC[C@]4(C)[C@H]3[C@@H](O)C[C@@]21C`?
max response (HaCat [1]): -13.1%; max response (NIH3T3): -5.79%; Potency (MCC-13): inactive; Potency (MCC-26): inactive; Potency (MKL-1): inactive; Potency (MKL-2): inactive

Which outcome (HACAT [2]) does the source give for `Nc1ncnc2nc[nH]c12` here?
The outcome was “inactive”.

What about the Potency (MCC-13) of the same compound?
The Potency was “inactive”.

What about the Potency (MCC-26) of the same compound?
Its Potency is “inactive”.

What about the Potency (MKL-1) of the same compound?
The Potency was “inactive”.

What about the Potency (MKL-2) of the same compound?
The Potency was “inactive”.

What does the source list for `COc1ccc([C@@H]2Sc3ccccc3NC(=O)[C@@H]2O)cc1`?
Potency (MCC-26): inactive; Potency (MKL-2): inactive

How did the Potency (MKL-2) turn out when `O=C1NC2CCCCN2C12CCN(CCCN1c3ccccc3CCc3ccc(Cl)cc31)CC2` (stereo not given) was run?
Its Potency is 21.1 µM (active).

`C[C@H](N)C(=O)N[C@@H](C)C(=O)NC1[C@H]2CN(c3nc4c(cc3F)c(=O)c(C(=O)O)cn4-c3ccc(F)cc3F)C[C@@H]12` (stereo not given in full) was tested. Which max response (HaCat [1]) did it give?
The max response was 0.555%.

And the Potency (MCC-13)?
The Potency was “inactive”.

What about the Potency (MCC-26) of the same compound?
The Potency was “inactive”.
